The full list was thinned out, with hits kept by preference.
S aureus helic – blocks Staphylococcus aureus DNA helicase. 120,000 tested, 0.05% active. AID 485395. inhibition, % (concentration not given with the values). purified S. aureus helicase, fluorescence unwinding assay; in the data active means inhibition above about 25%, passing the limit was not always enough;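 further: 0% = mean of negative control wells and 100% = mean of positive control wells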
Sa growth inh – blocks Staphylococcus aureus growth; S. aureus RN4220 growth, OD600, 20 h, 42 °C; active compounds read low; relative growth, % (test concentration not listed); 170,000 tested, 0.53% active;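 active means relative growth at most 50% at the other temperature and 20+ points below 30 °C, or under 10% at both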
An asterisk follows results filed as active; . = no result shown; ! = a repeat was not active.

SMILES | S aureus helic | Sa growth inh
CC[N+](C)(CC)Cc1ccccc1 | 0 | 70
CN1C(=O)c2ccccc2Sc2ccc(NC(=O)COc3ccc(Cl)cc3)cc21 | . | 129
CC1(C)C(=O)OC(/C=C\c2ccccc2)C(C)(C)C1=O (stereo not given) | -9 | 99
O=C1c2ccccc2C(=O)N1c1nccs1 | -8 | 83
S=c1[nH]c(-c2ccccc2)cs1 | -7 | 16*
c1ccc2[nH]c(CNc3ncnc4sccc34)nc2c1 | -13 | 79
CCS(=O)(=O)C1=NN2C(=N)/C(=C\c3ccc(-c4ccccc4)o3)C(=O)N=C2S1 | -54 | 44*
CC1CN(Cc2csc(Nc3ccccc3)n2)CC(C)O1 (stereo not given) | 12 | 0.7*
Cc1ccc(S(=O)(=O)C(=O)Nc2cccc3nsnc23)cc1 | -4 | 124
Cc1ccc(OCC(=O)Nc2cccc3ccc(C)nc23)c(C)c1 | . | 99
COc1ccc(/C=C2/SC(=S)N(CC(=O)NCc3ccccc3)C2=O)cc1 | -25 | .
Cc1ccc2c(Cl)cc(Cl)c(OCC(=O)Nc3c(F)cccc3F)c2n1 | -19 | -0.2*
O=C(CNC(=O)c1ccccc1F)OCc1cc(=O)n2ccsc2n1 | . | 95
O=C(NCc1cccnc1)/C(=C\c1ccc(Br)cc1)S(=O)(=O)c1ccccc1 | 10 | -1.3*
O=C(O)c1cn(C2CC2)c2cc(N3CCNCC3)c(F)cc2c1=O | . | 0.7*!
Cc1cc(C)n(CCc2nc3c4ccccc4nc(N4CCN(c5cccc(C)c5C)CC4)n3n2)n1 | . | 100
Cc1cc(C)n2nc(SCc3ccccc3C(=O)N3CCN(c4ccc(F)cc4)CC3)nc2n1 | 14 | 98
CCN(CC)c1ccc(/C=C2/C(=O)NN(c3ccc(C)cc3)C2=O)cc1 | 15 | 119
O=C(CSc1nnc(-c2ccncc2)n1-c1ccccc1)Nc1ccc(F)cc1 | . | 107
O=C(O)/C=C/C(=O)Nc1ccc(C2CCCCC2)cc1 | . | 146
CCN(C(=O)CSc1nnc(-c2ccccc2)c(-c2ccccc2)n1)C1CCS(=O)(=O)C1 (stereo not given) | -7 | 101
O=C(Nc1c[nH]c2ccccc12)N1CCOCC1 | 2 | 3.5*
Cc1cc(C)nc(NCCCO)n1 | -32 | 89
COc1ccc(CCN=C=S)cc1 | 23 | 9.0*
O=C(N=Nc1c(O)[nH]c(=O)[nH]c1=O)c1ccccn1 | 5 | 101
SMILES | S aureus helic | Sa growth inh
COc1ccccc1CNC(=O)c1c(O)nc2cc(C)ccn2c1=O | . | 94
FC(F)(F)c1ccc2sc(=S)[nH]c2c1 | 10 | -0.8*
COc1nonc1NC(C)=O | 4 | 91
c1ccc(-c2nc3ccccn3c2NC2CCCC2)nc1 | 5 | -0.1*
O=C(O)CSc1nnc(NC2CCCCC2)s1 | 5 | 77
CCc1c(O)nc(N)[nH]c1=O | 0 | 100
Cc1[nH]c2ccc(C(=O)OC3CCOC3=O)cc2c1C (stereo not given) | -3 | 98
C=CC[n+]1ccc(/C=C/c2ccccc2O)c2ccccc21 | 42* | 34
c1ccc(-c2c(-c3ccccc3)n(Cc3ccco3)c3ncnc(NCCCn4ccnc4)c23)cc1 | -19 | 0.1*
CC(=O)NCCn1c(SCc2ccccc2C)nc2ccccc2c1=O | 7 | 114
CN1C(=O)CC(C(=O)Nc2ccc(C(=O)O)cc2)SC1=Nc1ccc(Cl)cc1 (stereo not given) | . | 92
Cc1ccc(C)c(-c2nnc(NC(=O)c3ccc(S(=O)(=O)N4CCc5ccccc54)cc3)o2)c1 | 21 | 1.9*
Cc1noc(/C=C/N(C)C)c1S(=O)(=O)N(CCc1ccccc1)Cc1ccccc1 | 4 | 75
N#C/C(=C\c1ccc(Cl)cc1Cl)c1c[nH]c2ccccc12 | . | 71
O=C1C=C(Cc2ccc(F)cc2)C(=O)c2ccccc21 | 5 | 0.2*
O=C(COC(=O)c1ccc(-n2cnnn2)cc1)c1ccc(S(=O)(=O)N2CCCCC2)cc1 | 2 | 89
CN(C)/C=C/C(=O)c1ccccc1 | 10 | 84
O=C(Nc1cc(F)ccc1F)C1CCCN(c2ncnc3onc(-c4ccc(F)cc4)c23)C1 (stereo not given) | -11 | 101
Cc1cc(N2CCCCC2)nc(N2CCOCC2)n1 | -6 | 113
O=S1(=O)CCN2N=C(C3CC3)SC2=N1 | 30 | 96
COc1ccc(-c2cc(C(F)(F)F)nc(S(C)(=O)=O)n2)cc1 | . | 28*
COc1ccc(CCNC(=O)Cn2c(-c3ccc(F)cc3)cc(C(C)=O)c2C)cc1OC | . | 113
O=C(/C=C1/NCC2c3ccccc3CCN2C1=O)c1ccc(F)cc1 (stereo not given) | -32 | 89
COCCSc1nnc(NC(=O)C2CC(=O)N(C(C)(C)C)C2)s1 (stereo not given) | 3 | 83
CC(C)c1ccc(S(=O)(=O)/N=C2/C=C(Sc3ncn[nH]3)C(=O)c3ccccc32)cc1 | 16 | 1.2*
SMILES | S aureus helic | Sa growth inh
Cc1ccc(OC(=O)c2cc(-c3ccc4c(c3)OCCO4)on2)cc1C | . | 2.2*
Cc1occc1C(=O)Nc1cc(C(C)(C)C)on1 | -1 | 115
O=C(N/C(=C/c1ccc(Cl)cc1)C(=O)N1CCOCC1)c1ccccc1 | -6 | .
NC(=O)N/N=C/c1cn(-c2ccccc2)nc1-c1ccccc1 | -5 | 83
CCN1C(C(=O)c2ccccc2)=C(OC(=O)c2ccco2)c2ccccc2S1(=O)=O | 12 | 6.2*
Cc1onc(-c2ccccc2)c1C(=O)N[C@@H]1C(=O)N2[C@@H]1SC(C)(C)[C@@H]2C(=O)O | . | -1.3*
NNC(=O)C1CCCCC1 | -2 | 97
CC(=O)NCCCc1nc2ccccc2[nH]1 | 2 | .
Cc1ccc(-c2n[nH]c3c2C(c2ccccc2)NC3=O)cc1 (stereo not given) | 13 | 139
O=C(Oc1cccc2cccnc12)c1cc(C(F)(F)F)cc(C(F)(F)F)c1 | . | 1.3*
Sc1nc2c(Cl)c(Cl)c(Cl)cc2o1 | 22 | -0.8*
C=CCn1c(=O)[nH]c2nc3cc(N=CN(C)C)ccc3nc2c1=O | -93 | 89
COc1cccc(C(=O)Nc2ccccc2-c2nnc(-c3ccc(C(C)(C)C)cc3)o2)c1 | . | 115
CC(C)(C)c1ccccc1OCCCCCn1ccnc1 | 3 | -1.0*
O=C1C(Sc2ncn[nH]2)=C/C(=N/S(=O)(=O)c2ccc(Cl)cc2)c2ccccc21 | 24 | 1.2*
CC(=O)[C@]1(O)Cc2c(O)c3c(c(O)c2[C@@H](O[C@H]2C[C@H](N)[C@H](O)[C@H](C)O2)C1)C(=O)c1ccccc1C3=O | . | 0.4*
O=C(N=Nc1c2ccccc2c2nc3no[nH]c3nc12)c1ccccc1O | -28 | 0.6*
CCCn1cnc2cc(NCc3ccc(Br)cc3)ccc21 | 5 | 0.3*
O=C(COc1ccc(F)cc1)Nc1cccc(OCc2cc(=O)n3ccccc3n2)c1 | . | 86
O=C(CSC1=NNC(c2ccccn2)S1)c1ccc(Cl)cc1 (stereo not given) | -22 | 93
CN1C(=O)NC(=O)C1(C)C | -7 | 84
Cc1ccccc1CS(=O)(=O)c1ncc(Cl)c(C(=O)Nc2nnc(C(C)C)s2)n1 | . | 5.7*
CCN1C(=O)/C(=C\c2ccc(-c3ccc(Cl)c(C(=O)O)c3)o2)SC1=S | -80 | -0.7*
CC1CCc2c(sc3ncn(CC(=O)N4CCCC4)c(=O)c23)C1 (stereo not given) | 6 | 109
CC[C@H]1OC(=O)[C@H](C)[C@@H](O[C@H]2C[C@@](C)(OC)[C@@H](O)[C@H](C)O2)[C@H](C)[C@@H](O[C@@H]2O[C@H](C)C[C@H](N(C)C)[C@H]2O)[C@](C)(OC)C[C@@H](C)C(=O)[C@H](C)[C@@H](O)[C@]1(C)O | . | -0.8*
COc1cc(OC)c(N(C)C(=O)c2cn(C)c(=O)c3cc(OC)c(OC)cc23)cc1Cl | . | 107
